Assay outcomes from PubChem.
SENP6 inh: blocks the human protease SENP6; Q9GZR1; Recombinant SENP6 catalytic domain, aminoluciferin luminescence; inhibition, % at 10 µM; hit rate 1.8% among 330,000;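 active = inhibition above about 50% at the single tested dose, limit read from the data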;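 also: plate controls were DMSO wells with enzyme for no effect and DMSO wells lacking enzyme for full effect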
HSP90 inh: HSP90 refolding inhibition in rabbit reticulocyte lysate | luciferase refolding luminescence, 3 h | inhibition, % at 5.6 µM | hit rate 0.91% among 290,000;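 active = inhibition above the screen-wide mean plus 3 SD, computed separately per campaign, cut at about 16% in these data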;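 also: 0% = DMSO wells and 100% = 60 µM geldanamycin wells; inhibitors lower the luminescence because luciferase stays unfolded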
SENP7 block: inhibitors of human SENP7 protease | Q9BQF6 | recombinant SENP7, Z-RLRGG-aminoluciferin luminescence, 40 min | inhibition, % at 5 µM | hit rate 1.5% among 330,000 | AID 434973;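 active = inhibition above about 50% at the single test dose, limit read from the data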;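 also: plate controls were DMSO with enzyme for no effect and no enzyme buffer wells for full effect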
Target sequence (Q9BQF6 706-1050 limits assumed): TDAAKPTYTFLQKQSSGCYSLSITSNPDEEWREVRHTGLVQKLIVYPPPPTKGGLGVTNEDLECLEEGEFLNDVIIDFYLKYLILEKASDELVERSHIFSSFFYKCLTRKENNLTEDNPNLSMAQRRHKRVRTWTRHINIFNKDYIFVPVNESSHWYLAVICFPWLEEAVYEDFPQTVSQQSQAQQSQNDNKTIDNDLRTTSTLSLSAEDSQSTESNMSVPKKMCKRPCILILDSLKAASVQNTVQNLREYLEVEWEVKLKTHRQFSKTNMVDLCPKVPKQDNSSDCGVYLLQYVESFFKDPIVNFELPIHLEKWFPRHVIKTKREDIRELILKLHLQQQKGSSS
SENP8 block-1: SENP8 protease inhibition; Q96LD8; purified SENP8, Z-RLRGG-aminoluciferin cleavage, luminescence; inhibition, % at 10 µM; hit rate 1.2% among 330,000; AID 2540; in the data active = inhibition above about 50%
Target sequence (Q96LD8 whole entry, looked up): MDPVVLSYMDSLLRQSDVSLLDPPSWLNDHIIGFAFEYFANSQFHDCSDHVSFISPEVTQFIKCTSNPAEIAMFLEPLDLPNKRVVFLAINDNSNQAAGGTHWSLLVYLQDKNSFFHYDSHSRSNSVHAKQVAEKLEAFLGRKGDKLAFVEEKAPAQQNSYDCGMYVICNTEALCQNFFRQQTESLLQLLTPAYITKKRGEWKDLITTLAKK
SENP8 block-2: blocks human SENP8 cleavage of Nedd8 substrate; Q96LD8; recombinant SENP8, Nedd8 substrate fluorescence; inhibition, % at 20 µM; hit rate 0.64% among 360,000; AID 602440; in the data active = inhibition mostly above about 40%, no sharp cut-off; inactive = mostly below about 27%
SENP8 confirm: human SENP8 inhibition, confirmed; inhibition, % at 12.5 µM; hit rate 40% among 6,200; shares compounds with SENP7 block; Recombinant SENP8, Z-RLRGG-aminoluciferin luminescence, 60 min;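 active = mean inhibition across replicates above about 50%, limit read from the data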
SENP6 confirm: confirmation of human SENP6 protease inhibitors; shares compounds with SENP7 block; recombinant SENP6, Z-RLRGG-aminoluciferin luminescence; inhibition, % at 12.5 µM; hit rate 58% among 6,200; AID 488915
SENP7 confirm: human SENP7 inhibition, confirmed; recombinant SENP7, Z-RLRGG-aminoluciferin luminescence, 40 min; shares compounds with SENP7 block; AID 488917; hit rate 69% among 6,200; inhibition, % at 12.5 µM
Casp3 SENP sel: inhibits human caspase-3 in SENP selectivity test | shares compounds with SENP7 block | purified caspase-3, Z-DEVD-aminoluciferin luminescence, 60 min | inhibition, % at 12.5 µM | hit rate 60% among 6,200 | AID 488918;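 active = mean inhibition above about 50%, limit read from the data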;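 also: plate controls were enzyme with DMSO for no effect and wells without caspase-3 for full effect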
SENP luc ctr: counter-screen for SENP inhibitors: luminescence interference; shares compounds with SENP7 block; Pre-incubated SENP8/Z-RLRGG-aminoluciferin, luciferase luminescence interference; inhibition, % at 12.5 µM; hit rate 39% among 6,200; AID 488919;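 active = mean inhibition above about 50% when retested at one dose, limit read from the data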;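 also: plate controls were DMSO wells with completed reaction for no effect and substrate without enzyme for full effect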
Active calls of the source: *; i = inactive; · = no result given. The list is not random: actives were taken first. Their share in the collection is about 2.7%.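 The calls were made as follows, unless noted: active = mean inhibition above about 50% in the one-dose retest (limit read from the data); inactive = the rest.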

SMILES | SENP6 inh | HSP90 inh | SENP7 block | SENP8 block-1 | SENP8 block-2 | SENP8 confirm | SENP6 confirm | SENP7 confirm | Casp3 SENP sel | SENP luc ctr
COCCCNC(=O)COC(=O)c1ccc(-c2nc3ccccc3s2)s1 | 86* | 5 | 86* | 82* | -433 | 61* | 66* | 91* | 78* | 59*
COc1ccc(S(=O)(=O)N2CCOCC2)cc1NC(=O)COC(=O)c1ccc([N+](=O)[O-])s1 | 53* | · | 33 | 67* | 37 | -6 | 83* | 35 | 3 | 3
c1ccc(-c2cc(-c3ccccc3)ncn2)cc1 | -13 | · | 1 | 1 | 11 | · | · | · | · | ·
COC(=O)c1ccc(C(=O)N(CCN(C)C)c2nc3c(Cl)cccc3s2)cc1 | -8 | -1 | 5 | 0 | 17 | · | · | · | · | ·
N/C(=N\OC(=O)c1ccccc1Cl)c1ccc(Cl)cc1 | 85* | -3 | 84* | 69* | 20 | 71* | 70* | 93* | 62* | 79*
Cc1ccc(NC(=O)c2ccccc2)cc1 | -5 | -6 | 50* | 12 | 14 | 42 | 42 | 78* | 72* | 54*
CCOCCCNCc1ccc(OCC(=O)N2CCOCC2)c(OC)c1 | -2 | 1 | 6 | -4 | 16 | · | · | · | · | ·
CS(=O)(=O)c1ccc2nc(NC(=O)c3ccco3)sc2c1 | 24 | 4 | 26 | 23 | -236 | · | · | · | · | ·
CC(/C=N/NC(=O)c1cccs1)=C\c1ccccc1 | 3 | 1 | 77* | 71* | -38 | 13 | 81* | 93* | 63* | 20
OCCCNc1ncnc2sc3c(c12)CCN(Cc1ccccc1)C3 | 54* | 4 | 19 | 26 | -278 | 4 | 18 | 9 | 3 | -1
O=C(Nc1cccc([N+](=O)[O-])c1)c1cc2ccccc2cc1O | 87* | -3 | 70* | 80* | 40 | 14 | 37 | 44 | 79* | 4
COc1ccc(C(O)c2nc3ccccc3n2C)cc1OC (configuration not stated) | 6 | -1 | 5 | -2 | 10 | · | · | · | · | ·
CCCCN(C)C(=O)c1cc2cc3cc(OC)ccc3nc2o1 | -1 | 3 | -11 | -11 | -392 | · | · | · | · | ·
O=C(COC(=O)/C=C/c1ccccc1Cl)Nc1cccnc1Cl | -11 | · | 9 | 4 | 13 | · | · | · | · | ·
COc1ccc(-c2csc(/C(C#N)=C/Nc3ccc4c(c3)OCCO4)n2)cc1 | -1 | 0 | -5 | 2 | -10 | · | · | · | · | ·
C/C(=N\NC(=O)c1cc2c(s1)CCC(C)C2)c1ccncc1 (configuration not stated) | -7 | -3 | -3 | -19 | 5 | · | · | · | · | ·
O=C(O)CCN1C(=O)/C(=C\c2cccc(OCC(=O)Nc3ccc(Cl)cc3)c2)SC1=S | 35 | 0 | -8 | 1 | 27 | · | · | · | · | ·
COC(=O)c1cn[nH]c1NC(=S)Nc1ccccc1C | -2 | -1 | 7 | -4 | 27 | · | · | · | · | ·
CS(=O)(=O)c1ccc2nc(NC(=O)c3cc4ccccc4o3)sc2c1 | 83* | 3 | 54* | 52* | i | 17 | 14 | 41 | 34 | 6
O=C(CN1CCN(CN2C(=O)NC3(CCCCCC3)C2=O)CC1)Nc1cccc(F)c1 | 2 | · | 5 | 5 | 3 | · | · | · | · | ·
Nc1nnc(SCC(=O)NC2CCCCC2)s1 | -2 | -2 | -9 | 5 | 28 | · | · | · | · | ·
Cc1ccc(Nc2nc3nonc3[nH]c2=O)cc1Cl | 80* | 2 | 9 | 50* | -12 | 68* | 64* | 75* | 34 | 70*
Cc1cccc(/C=N/NC(=O)c2cc(C3CC3)nc3ccccc23)n1 | 8 | -2 | 0 | 0 | -11 | · | · | · | · | ·
O=C(COC(=O)c1ccc([N+](=O)[O-])s1)Nc1ncc(C(F)(F)F)cc1Cl | 71* | -1 | 10 | -7 | 10 | 31 | 84* | 36 | 1 | -3
CCC(=O)Nc1ccc(NC(=O)c2ccccn2)cn1 | 17 | 4 | 3 | -14 | 14 | · | · | · | · | ·
SMILES | SENP6 inh | HSP90 inh | SENP7 block | SENP8 block-1 | SENP8 block-2 | SENP8 confirm | SENP6 confirm | SENP7 confirm | Casp3 SENP sel | SENP luc ctr
CCC(C)C(N)C1=NC(C(=O)N[C@@H](CC(C)C)C(=O)N[C@H](CCC(=O)O)C(=O)N[C@H](C(=O)N[C@H]2CCCCNC(=O)[C@H](CC(N)=O)NC(=O)[C@@H](CC(=O)O)NC(=O)[C@H](Cc3cnc[nH]3)NC(=O)[C@@H](Cc3ccccc3)NC(=O)[C@H]([C@@H](C)CC)NC(=O)[C@@H](CCCN)NC2=O)[C@@H](C)CC)CS1 (some centres not stated) | · | · | · | · | -91 | · | · | · | · | ·
COc1ccccc1-c1noc(-c2cccs2)n1 | 76* | -3 | 68* | 59* | 16 | 78* | 78* | 92* | 78* | 80*
O=C(NCc1ccccc1)C(=O)c1cn(CC(=O)N2CCOCC2)c2ccccc12 | -9 | -2 | 55* | -13 | -45 | -6 | -2 | 4 | 5 | -4
O=C(Nc1ccc(O)cc1C(=O)O)c1cccs1 | 50* | -3 | 41 | 40 | 11 | 52* | 49 | 82* | 79* | 61*
C[C@@H](NS(=O)(=O)c1ccc(Br)cc1F)[C@@H](O)c1ccccc1 | · | · | 12 | · | 8 | · | · | · | · | ·
Cc1cc(S(=O)(=O)N(Cc2ccccc2)Cc2ccc(N(C)C)cc2)ccc1-n1cnnn1 | -35 | 6 | -2 | 1 | 16 | · | · | · | · | ·
Nc1c(-c2ccc(Cl)cc2)cnn1-c1cc(C(F)(F)F)cc(C(F)(F)F)c1 | -9 | -5 | 1 | 1 | -1 | · | · | · | · | ·
COc1cc(/C=N/Nc2ccccc2[N+](=O)[O-])cc(OC)c1O | -10 | 1 | 19 | -23 | 31 | · | · | · | · | ·
COc1cccc2cc(-c3nnc(-c4ccccc4)o3)c(=O)oc12 | 92* | 4 | 90* | 74* | -223 | 0 | 2 | 3 | 5 | 10
O=C(c1n[nH]c(=O)c2ccccc12)N1CCOCC1 | 4 | 0 | 4 | 10 | -41 | · | · | · | · | ·
Cc1cc(C(=O)N/N=C/c2c(C)nn(-c3ccccc3)c2C)c(C)o1 | 50* | 0 | 36 | 35 | 25 | 34 | 25 | 60* | 55* | 23
CCOC(=O)c1sc(Nc2nc(C)cc(C)n2)nc1C | -17 | 1 | -8 | -8 | -4 | · | · | · | · | ·
COc1cccc(OCc2nc3ncc(Br)cc3[nH]2)c1 | 1 | -5 | 2 | -3 | 5 | · | · | · | · | ·
CCCCCCCC/C=C\CCCCCCCC(=O)NCCc1ccc(O)c(O)c1 | -2 | · | 8 | 7 | 13 | · | · | · | · | ·
Cc1ccc2oc(-c3cccc(NC(=O)Cn4cnc5c(=O)n(C)c(=O)n(C)c54)c3)nc2c1 | 36 | 4 | 31 | 19 | · | · | · | · | · | ·
Cc1cc(O)c2c(c1)C(=O)c1cc(O)cc(O)c1C2=O | 97* | · | 80* | 94* | 26 | 96* | 98* | 102* | 94* | 81*
COc1ccccc1NC(=O)COC(=O)c1c(C)nn(-c2ccccc2)c1C | 93* | · | 97* | 95* | 5 | 96* | 96* | 101* | 95* | 75*
Cc1ccc(C(=O)N/C(=C\c2sccc2C)C(=O)NCCCN2CCOCC2)cc1 | 18 | -1 | -3 | 7 | 20 | · | · | · | · | ·
NC(=O)c1c(NC(=O)c2cc3ccccc3o2)sc2c1CCC2 | 60* | 3 | 38 | 25 | -438 | 14 | 17 | 67* | 36 | 18
